# Test results reported in the supplement of paper PMC8728848.
# Many of the other results were omitted from the sample, so the strongest signals are more common in it than they were.
# Assays:
# Assay in all cases: glycan array binding signal (z-score within array); higher = stronger binding
# Conditions in all cases: glycan notation: IUPAC condensed, linker removed; mutation: R343A
# [1] = target: Fuc(a1-2)Gal(b1-3)GalNAc(b1-3)Gal(a1-4)Gal(b1-4)Glc
# Method in brief: (§1)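 Negative Z-scores can be read as non-binding. The Z-score is calculated within each array and then averaged across arrays of one protein sequence at different concentrations or buffers and across linkers. Arrays, 3228 in all, were curated from the Consortium for Functional Glycomics database and kept only where the protein sequence was available.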
# [2] = target: Fuc(a1-2)Gal(b1-3)GlcNAc(b1-3)Gal(b1-4)Glc
# Method in brief: as §1
# [3] = target: Fuc(a1-2)Gal(b1-4)GlcNAc
# Method in brief: as §1
# [4] = target: Fuc(a1-4)GlcNAc
# Method in brief: as §1
# [5] = target: Gal(a1-3)GalNAc
# Method in brief: as §1
# [6] = target: Gal(b1-3)Gal
# Method in brief: as §1
# [7] = target: Gal(b1-3)GlcNAc(b1-3)Gal(b1-4)Glc
# Method in brief: as §1
# [8] = target: Gal(b1-4)GalNAc(a1-3)[Fuc(a1-2)]Gal(b1-4)GlcNAc
# Method in brief: as §1
# [9] = target: Gal(b1-4)Glc
# Method in brief: as §1
# [10] = target: Gal3S(b1-3)[Fuc(a1-4)]GlcNAc
# Method in brief: as §1
# [11] = target: GlcNAc(b1-3)Gal(b1-4)GlcNAc(b1-3)Gal(b1-4)GlcNAc
# Method in brief: as §1
# [12] = target: Kdn(a2-3)Gal(b1-4)GlcNAc
# Method in brief: as §1
# [13] = target: Man(a1-2)Man(a1-3)[Man(a1-2)Man(a1-6)]Man
# Method in brief: as §1
# [14] = target: Man(a1-2)Man(a1-3)[Man(a1-2)Man(a1-6)]Man(a1-6)[Man(a1-2)Man(a1-2)Man(a1-3)]Man
# Method in brief: as §1
# [15] = target: Man(a1-2)Man(a1-3)[Man(a1-2)Man(a1-6)]Man(a1-6)[Man(a1-2)Man(a1-2)Man(a1-3)]Man(b1-4)GlcNAc(b1-4)GlcNAc
# Method in brief: as §1
# [16] = target: Man(a1-2)Man(a1-3)[Man(a1-6)]Man(a1-6)[Man(a1-2)Man(a1-3)]Man(b1-4)GlcNAc(b1-4)GlcNAc
# Method in brief: as §1
# [17] = target: Man(a1-2)Man(a1-6)[Man(a1-3)]Man(a1-6)[Man(a1-2)Man(a1-2)Man(a1-3)]Man
# Method in brief: as §1
# [18] = target: Man(a1-3)[Man(a1-6)]Man(a1-6)[Man(a1-2)Man(a1-3)]Man(b1-4)GlcNAc(b1-4)GlcNAc
# Method in brief: as §1
# [19] = target: Neu5Ac(a2-3)Gal(b1-4)GlcNAc(b1-3)Gal(b1-4)[Fuc(a1-3)]GlcNAc
# Method in brief: as §1
# [20] = target: Neu5Gc(b2-6)Gal(b1-4)GlcNAc
# Method in brief: as §1
binder,measurement,setting,value
Surfactant Protein D (Human); Neck + Carbohydrate Recognition Domain (NCRD) (Homo sapiens) (protein) MLLFLLSALVLLTQPLGYLEAEMKTYSHRTMPSACTLVMCSSVESGLPGRDRDGREGPRGEKGDPGLPGAAGQAGMPGQAGPVGPKGDNGSVGEPGPKGDTGPSGPPGPPGVPGPAGREGALGKQGNIGPQGKPGPKGEAGPKGEVGAPGMQGSAGARGLAGPKGERGVPGERGVPGNTGAAGSAGAMGPQGSPGARGPPGLKGDKGIPGDKGAKGESGLPDVASLRQQVEALQGQVQHLQAAFSQYKKVELFPNGQSVGEKIFKTAQFVKPFTEAQLLCTQAGGQLASPRSAAENAALQQLVVAKNEAAFLSMTDSKTEGKFTYPTGESLVYSNWAPGEPNDDGGSEDCVEIFTNGKWNDAACGEKRLVVCEF,glycan array binding signal (z-score),[1],-0.236
same,glycan array binding signal (z-score),[2],-0.397
same,glycan array binding signal (z-score),[3],-0.207
same,glycan array binding signal (z-score),[4],-0.016
same,glycan array binding signal (z-score),[5],-0.163
same,glycan array binding signal (z-score),[6],-0.274
same,glycan array binding signal (z-score),[7],-0.279
same,glycan array binding signal (z-score),[8],-0.214
same,glycan array binding signal (z-score),[9],-0.341
same,glycan array binding signal (z-score),[10],0.046
same,glycan array binding signal (z-score),[11],-0.173
same,glycan array binding signal (z-score),[12],-0.194
same,glycan array binding signal (z-score),[13],9.14
same,glycan array binding signal (z-score),[14],6.17
same,glycan array binding signal (z-score),[15],-0.269
same,glycan array binding signal (z-score),[16],9.15
same,glycan array binding signal (z-score),[17],2.79
same,glycan array binding signal (z-score),[18],6.5
same,glycan array binding signal (z-score),[19],-0.226
same,glycan array binding signal (z-score),[20],-0.326
